# Compound activity from PubChem BioAssay.
# A selection: hits, their analogues and other compounds. The true share with any hit is near 4.8%.
# ATXN2 expr inh = reduces ATXN2 reporter expression in HEK-293 cells; Potency, µM (highest dose often 57 µM), usual class: inhibitors; HEK-293 ATXN2-luciferase reporter, luminescence, 24 h; hit rate 0.72% among 360,000; also: nearly all actives have a fitted effect of over 55% in size
#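 qHTS (up to 57 uM final) was run with 24 h compound exposure of reporter cells at 37 °C. Each well was multiplexed: SteadyGlo luminescence measured ATXN2-luciferase expression after a fluorogenic Gly-Phe-AFC viability readout (25 uM final).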
# USP2a block = blocks human ubiquitin-specific protease USP2a; O75604; USP2 core, Ub-CHOP2 coupled fluorogenic reporter, 485/531; Potency, µM (top dose mostly 38.3 µM), actives largely listed as inhibitors; hit rate 0.01% among 330,000
# Target sequence (O75604 whole entry, looked up): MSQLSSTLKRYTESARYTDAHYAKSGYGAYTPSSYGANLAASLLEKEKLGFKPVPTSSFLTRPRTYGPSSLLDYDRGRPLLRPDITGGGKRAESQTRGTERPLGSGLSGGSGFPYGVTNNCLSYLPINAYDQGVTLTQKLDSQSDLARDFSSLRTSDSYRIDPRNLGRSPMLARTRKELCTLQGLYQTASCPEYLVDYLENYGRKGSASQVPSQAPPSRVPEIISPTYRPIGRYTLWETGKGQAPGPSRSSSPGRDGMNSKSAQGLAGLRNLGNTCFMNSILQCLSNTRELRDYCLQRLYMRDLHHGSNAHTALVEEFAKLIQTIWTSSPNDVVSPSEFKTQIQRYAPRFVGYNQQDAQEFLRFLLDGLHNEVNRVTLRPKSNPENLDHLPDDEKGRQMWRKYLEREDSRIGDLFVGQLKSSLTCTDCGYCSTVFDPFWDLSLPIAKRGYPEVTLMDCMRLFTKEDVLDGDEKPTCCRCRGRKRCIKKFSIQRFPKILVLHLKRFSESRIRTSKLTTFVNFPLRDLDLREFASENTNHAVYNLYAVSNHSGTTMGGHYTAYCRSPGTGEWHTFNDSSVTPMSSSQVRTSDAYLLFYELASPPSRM
#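 Cell-free coupled assay: 10nM USP2 core preincubated 30min RT with compound in Tris-HCl pH 8.0/CaCl2/CHAPS buffer, then 25nM Ub-CHOP2 and 25nM reporter substrate; fluorescence (Ex 485/Em 531) read after 60min RT, normalized to NEM inhibition, concentration-response curves fitted.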
# ATXN viability = viability counter-screen for ATXN expression inhibitors; hit rate 0.49% among 400,000; Potency, µM (top dose mostly 56.7 µM), hits mostly cytotoxic; S2 cells (HEK-293 line with an ATXN2-luciferase reporter) viability, CellTiter-Fluor protease fluorescence, 24 h; AID 651635; also: nearly all actives have a fitted effect of over 40% in size
# USP1-UAF1 inh = blocks the human USP1/UAF1 deubiquitinase complex; O94782; recombinant USP1/UAF1, Ub-Rhodamine cleavage fluorescence; Potency, µM (highest dose often 57.1 µM), hits mostly inhibitors; hit rate 0.23% among 390,000; also: nearly all actives have a fitted effect of over 60% in size
#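 High-throughput fluorogenic screen: 1nM USP1/UAF1 complex, Ub-Rho substrate 150nM final, 50mM HEPES pH 7.8 with 0.5mM EDTA, 0.1 mg/ml BSA, 1mM TCEP and 0.01% Tween-20.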
# IL1B secr inh = blocks inflammasome-driven IL-1 beta release. THP-1 LPS/ATP IL-1B secretion, AlphaLISA, 16 h; stronger effect = lower value. activity change, % at 57.5 µM. hit rate 4.7% among 360,000. AID 743279; in the data active = activity change below about -50%; inconclusive = mostly about -30% to -49%
#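 Secreted IL-1B measured by AlphaLISA bead assay after 16 h compound exposure of THP-1 cells; compounds (final up to 57.5 uM) added 1 h before LPS (250 ng/mL) and ATP (1.25 mM) stimulation; lower signal means less secretion.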
# A number is an active result; . = inactive; ? = inconclusive; / = no result shown; ! = not active in a repeat. Unless noted, calls follow the shape of the dose curve; as a rule, active = well fitted curve in the direction sought with a large enough effect; inconclusive = small, poorly fitted or top-dose-only effect, or another doubt; inactive = no such curve, though single readings can be large; an effect the other way counts as inactive or inconclusive.
SMILES,ATXN2 expr inh,USP2a block,ATXN viability,USP1-UAF1 inh,IL1B secr inh
Cc1cc(C)c(S(C)(=O)=O)c(NN)n1,.,.,.,.,-62.1
COCCn1c(N)c(N(Cc2ccccc2)C(=O)C(C)Oc2ccc(Br)cc2)c(=O)[nH]c1=O (centres undefined),/,/,.,.,.
CN(CC(=O)NC(=O)NC1CCCCC1)CC(=O)Nc1ccc(OC(F)(F)F)cc1,.,.,.,.,-70
COc1ccc(NC(=O)CSC2=Nc3ccccc3C3=NC(CCC(=O)NC4CCCCC4)C(=O)N23)cc1Cl (centres undefined),.,/,.,.,/
O=C(Nc1ccc(N2CCOCC2)c(Cl)c1)c1cc2ccccc2o1,?,.,/,.,-78
COc1cccc(-c2nc(-c3cccc(C)c3)nc3cc(Cl)ccc23)c1,.,/,.,/,.
Cc1nn(CC(=O)Nc2ccc3c(c2)OCO3)c(C)c1Cl,/,.,.,.,.
CO[C@@]12[C@H](COC(N)=O)C3=C(C(=O)C(C)=C(N)C3=O)N1C[C@@H]1N[C@@H]12,1.7µM!,.,?,.,.
COc1ccc2c(CNCc3cccs3)c(C(=O)O)n(Cc3ccccc3C)c2c1,/,/,/,.,/
CCc1ccc(OCC(O)CN2CCC(CN3C(=O)c4cccc5cccc(c45)C3=O)CC2)cc1 (centres undefined),25.1µM,.,/,.,.
COC(=O)[C@]12CCCCC=C1N(Cc1ccc(Cl)cc1Cl)C(=O)[C@H](CC(=O)NCCc1ccccc1OC)C2,?,/,?,/,-61
CSc1nc(C(=O)N2CCOc3ccc(CN4CCN(Cc5ccccn5)CC4)cc3C2)cs1,/,/,.,/,/
COc1ccc(-c2cc(C(F)(F)F)nc(SCC(=O)NCCc3ccccc3)n2)cc1OC,.,/,?,.,/
Cc1cc(C)n(CC(=O)NC2CCCc3c2cnn3-c2ccc(C)c(C)c2)n1 (centres undefined),.,.,.,.,.
COC1(OC)C(/C=C/c2ccc(C)cc2)C(C#N)(C#N)C1(OC)OC (centres undefined),.,/,.,.,-120
CCn1c(=O)c([N+](=O)[O-])c(N2CCN(Cc3ccc4c(c3)OCO4)CC2)c2ccccc21,.,.,.,.,-66
Cc1ccc(Nc2nc(N)nc(-c3oc4ccccc4c3C)n2)cc1,/,.,.,.,.
Cc1cc(C)c(OCCNCc2ccccc2)c(C)c1,.,.,.,.,-54.3
Fc1ccc(Nc2nc(N3CCOCC3)nc(N3CCOCC3)n2)cc1,.,.,.,.,?
CCn1c(N)[n+](CC(=O)Nc2ccc(SC(F)F)cc2)c2ccccc21,?,.,.,.,-97.5
Cc1ccc(OCCN2CCC2(C)C(=O)Nc2ccc3c(c2)OCCO3)cc1 (centres undefined),.,/,?,/,-110
CCOC(=O)c1ccc(OCCN2C[C@H](O)[C@@H](O)[C@H](O)[C@H]2CO)cc1,.,/,.,/,/
CC(C)(C)c1ccc(C(=O)Nc2cccc([N+](=O)[O-])c2)cc1,.,.,?,.,-98
S=C(Nc1ccc2nsnc2c1)N1CCCCC1,.,.,.,?,-64
COc1ccc(OC)c(N2CC(O)(c3ccccc3)[N+]3=C2SCCC3)c1 (centres undefined),.,.,/,.,-51
SMILES,ATXN2 expr inh,USP2a block,ATXN viability,USP1-UAF1 inh,IL1B secr inh
CCn1c(COc2ccccc2C)nnc1SCC(=O)N1CCN(c2ccccc2)CC1,14µM,.,?,.,.
Cc1ccc(NCc2cccc(B(O)O)c2)cc1,.,/,.,.,-95
CS(=O)(=O)N1CCN(c2nnc(-c3ccccc3)c3ccccc23)CC1,.,.,.,.,-61
CCCn1c2ccc(C)cc2c2nnc(SCCN3CCCCC3)nc21,.,.,?,.,-66.3
CCCCCCC(=O)Oc1cccc(C2=CC(=O)CC(C)(C)C2=O)c1,.,/,.,.,.
N#CC1=C(SCc2ccccc2)NC(=O)CC1c1cccc(O)c1 (centres undefined),.,.,.,?,-54
O=C1C=C(C#Cc2ccccc2)C[C@@H](c2ccc(F)cc2)C1,?,/,?,.,-85
COc1ccc(NC(=O)Cc2ccc(Cl)cc2)cc1NC(=O)c1ccco1,.,.,.,.,-56
CCN(CC)CCCN(Cc1cc2ccc(C)c(C)c2[nH]c1=O)C(=O)NC1CCCCC1,.,.,.,.,-52
O=C(O)c1cn(C2CC2)c2cc(Cl)c(F)cc2c1=O,.,/,.,/,/
Cc1ccc(N2CC(C(=O)N3CCC(C(=O)Nc4ccc(Br)cc4)CC3)CC2=O)cc1 (centres undefined),?,.,.,.,-61.2
NC(N)=N/N=C/c1ccc2cccc(OCc3ccccc3)c2n1,30µM,.,?,.,-96
CCC(CN)=C(c1ccccc1)c1ccccc1,?,/,.,/,/
CC(OC(=O)c1ccc(S(C)(=O)=O)c([N+](=O)[O-])c1)C(=O)NC1C2CC3CC(C2)CC1C3 (centres undefined),?,/,3.2µM,/,/
ON=Cc1ccnc2ccccc12,/,/,.,.,.
CCCCOc1ccc(/C=N/NC(=O)c2nnn(-c3nonc3N)c2C)cc1,/,.,.,.,.
Cn1c(Oc2ccc(F)cc2F)c(C=O)c2ccccc21,.,.,.,.,-87.9
O=C(c1cccc(Cl)c1)n1nc(-c2ccco2)nc1NCc1cccs1,.,/,.,.,/
Cc1cc(C)cc(NC(=O)c2cc(S(=O)(=O)NCCC3=CCCCC3)ccc2F)c1,?,/,?,.,/
c1ccc(N2CCN(c3nc(-c4cccs4)nc4ccccc34)CC2)cc1,.,.,.,.,-58.3
CC(=O)Nc1cccc(NC(=O)CCNC(=O)c2ccccc2)c1,.,.,.,.,.
COc1ccc(-c2[nH]ncc2/C=N\NC(=O)c2ccc(C(C)(C)C)cc2)cc1OC,.,.,.,.,.
Cc1cc(NC(=O)c2cc(Cl)ccc2Cl)ccc1-c1cc2ccccc2oc1=O,.,/,.,.,/
CCOC(=O)c1sc(NC(=O)c2cccc(S(=O)(=O)N3CCN(C)CC3)c2)cc1C,.,.,.,.,.
CCN(CC)CCOc1cc2c(nn1)Oc1ccccc1N2C,.,.,.,.,.
